Experimental data from PubChem BioAssay (NCATS).
“And” between values parts separate entries of the source, which are not always exact repeats. Equal entries are not always repeated. Inconclusive results are not listed. Entries that show only a call come without a potency. The source made the active and inactive calls. Unless noted, calls follow the shape of the dose curve; as a rule, active = well fitted curve in the direction sought with a large enough effect; inconclusive = small, poorly fitted or top-dose-only effect, or another doubt; inactive = no such curve, though single readings can be large; an effect the other way counts as inactive or inconclusive.

Tests used:
[1] = Viability counterscreen for antagonist of constitutive androstane receptor (CAR) against the NCATS DSHEA and TCM libraries (AID 1794837);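 also: compound exposure lasted 24 h before viability reading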
Method in brief: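 Cell viability, CellTiter-Fluor, Ex/Em 405/540 nm, 1 h at 37C. HepG2-CYP2B6-hCAR, 2,500 cells/well; cpds + CITCO 48 uM final (antagonist mode), 24 h, 37C/5% CO2.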

[2] = Viability counterscreen for agonist of constitutive androstane receptor (CAR) against the NCATS DSHEA and TCM libraries (AID 1794838)
Method in brief: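 Viability by CellTiter-Fluor fluorescence, 405/540 nm, after 1 h at 37C. HepG2-CYP2B6-hCAR cells were exposed 24 h to test substances in presence of 0.75 uM PK11195 (final).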

[3] = molecular target: Nuclear receptor subfamily 1 group I member 3 (Homo sapiens) (UniProt Q14994); assay: Primary qHTS for agonist of constitutive androstane receptor (CAR) against the NCATS DSHEA and TCM libraries (AID 1794839);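 also: HepG2 cells expressing human CAR with a CYP2B6 reporter plus PK11195 antagonist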
Chain of Nuclear receptor subfamily 1 group I member 3 (Homo sapiens) (Q14994 whole entry, looked up): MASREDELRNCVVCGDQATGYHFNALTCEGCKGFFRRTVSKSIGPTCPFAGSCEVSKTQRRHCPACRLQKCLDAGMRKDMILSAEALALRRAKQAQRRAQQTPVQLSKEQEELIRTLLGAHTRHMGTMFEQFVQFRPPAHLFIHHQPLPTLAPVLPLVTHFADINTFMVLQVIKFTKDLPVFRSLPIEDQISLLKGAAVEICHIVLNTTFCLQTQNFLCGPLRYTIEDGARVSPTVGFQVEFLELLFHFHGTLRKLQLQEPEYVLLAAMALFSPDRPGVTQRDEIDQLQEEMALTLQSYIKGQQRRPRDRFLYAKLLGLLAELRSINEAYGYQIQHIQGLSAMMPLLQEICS
Method in brief: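 Luminescence from ONE-Glo luciferase was the agonist read-out in HepG2-CYP2B6-hCAR cells exposed 24 h to test substances. Wells also held the CAR antagonist PK11195 at 0.75 µM final. Viability was by CellTiter-Fluor fluorescence.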

[4] = Quantitative High-Throughput drug screen in 47 multiple myeloma cell lines against the NCATS MIPE library collection: FR4_PLB cell viability assay (AID 1918924; also: nearly all actives have a fitted effect of over 35% in size; also: potency is read from the fitted curve at half-maximal effect)
Method in brief: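 Myeloma cells (500 per well) were exposed to MIPE 4.0 compounds by pin transfer and incubated 48 hours at 37C, 5% CO2. Viability was read as ATP by CellTiter-Glo luminescence, normalised to DMSO (100%) and media-only (0%) wells.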

[5] = NCATS anti-infectives library activity on HEK293 viability as a counter-qHTS vs the C. elegans viability qHTS (AID 1745854);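 also: HEK293 cells exposed to compounds for 24 hr before the viability read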
Method in brief: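 Counter-screen for cytotoxicity: HEK293, 24 hr, 37C, compounds up to 41.7 uM final (a dilution series, 1:5). Readout CellTiter-Glo luminescence, 10 min RT. Digitonin control, 83.3 uM final.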

[6] = molecular target: Glutathione peroxidase 1 (Homo sapiens) (UniProt P07203); assay: Primary qHTS Assay for Inhibitors of Recombinant Selenoprotein Glutathione Peroxidase 1 (GPX1) (AID 1845191); also: nearly all actives have a fitted effect of over 65% in size; also: potency is read from the fitted curve at half-maximal effect
Chain of Glutathione peroxidase 1 (Homo sapiens) (P07203 whole entry, looked up): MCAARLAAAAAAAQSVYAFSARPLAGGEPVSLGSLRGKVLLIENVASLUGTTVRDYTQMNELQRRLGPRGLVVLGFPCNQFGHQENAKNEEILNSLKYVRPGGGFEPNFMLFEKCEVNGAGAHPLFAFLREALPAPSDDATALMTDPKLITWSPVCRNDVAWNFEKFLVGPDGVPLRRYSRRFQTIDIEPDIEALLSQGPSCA
Method in brief: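 NADPH consumption tracked by fluorescence at 340/450 nm between t=0 and t=15 min, room temperature. Final mix: 10 nM GPX1, 100 nM glutathione reductase, 1 mM GSH, 0.5 mM NADPH, 0.5 mM cumene hydroperoxide, 0.01% BSA; 30 min compound–enzyme preincubation.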

[7] = Primary fluorescence-based thiol-reactive (MSTI) qHTS assay for identification of artifact compounds. (AID 1845221);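 also: thiol-reactive compounds lower the probe fluorescence signal; nearly all actives have a fitted effect of over 65% in size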
Method in brief: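 Probe: MSTI 4 uM, PBS pH 7.4, 2% DMSO. Incubation 1 h, RT, light-protected. Readout fluorescence 525/598 nm.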

[8] = tested on: Nanoluciferase (engineered Oplophorus gracilirostris luciferase); assay: Primary Nanoluciferase (NLuc) qHTS assay for identification of artifact compounds. (AID 1845222)
Method in brief: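 Luminescence from secreted NLuc (filtered, 1:55-diluted S16 cell medium) read 5 min after Nano-Glo substrate; compounds preincubated 15 min, RT. Hill fits of inhibition normalized to DMSO and no-enzyme.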

[9] = Primary redox qHTS assay for identification of artifact compounds. (AID 1845223)
Method in brief: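 Redox-cycling detection via DTT (250 uM final) oxidation coupled to Amplex Red (25 uM)/HRP (250 mU/mL) in HBSS. 15 min preincubation plus 30 min after DTT, room temperature. Ex/Em 525/598 nm; 4-parameter Hill fit against DMSO and 10 uM DA3003.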

[10] = Quantitative High-Throughput drug screen in 47 multiple myeloma cell lines against the NCATS MIPE library collection: Delta47_JCRB cell viability assay (AID 1918925; also: nearly all actives have a fitted effect of over 45% in size; also: potency is read from the fitted curve at half-maximal effect)
Method in brief: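 Luminescent ATP measurement with CellTiter-Glo gives viability, scaled between DMSO-only wells (100%) and media-only wells (0%). Cells, 500 per well, faced library compounds for 48 hours at 37C.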

[11] = molecular target: Catechol O-methyltransferase (Homo sapiens) (UniProt P21964); assay: Confirmatory Screen for Target Class Profiling of Small Molecule Inhibitors of Methyltransferases (AID 1745852; calls by dose curve; also: potency is read from the fitted curve at half-maximal effect); settings: MTase-Glo luminescence, SAH detection, recombinant enzyme; measured here: COMT max response; stronger effect = lower value
Chain of Catechol O-methyltransferase (Homo sapiens) (P21964 whole entry, looked up): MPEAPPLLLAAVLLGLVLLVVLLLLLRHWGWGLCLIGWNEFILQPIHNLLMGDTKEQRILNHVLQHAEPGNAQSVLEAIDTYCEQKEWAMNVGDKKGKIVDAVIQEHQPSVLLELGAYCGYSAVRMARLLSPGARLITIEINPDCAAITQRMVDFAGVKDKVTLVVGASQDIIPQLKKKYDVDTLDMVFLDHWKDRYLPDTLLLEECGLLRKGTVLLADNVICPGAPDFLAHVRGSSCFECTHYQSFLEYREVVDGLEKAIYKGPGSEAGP

[12] = molecular target: Guanidinoacetate N-methyltransferase (Homo sapiens) (UniProt Q14353); assay: as above; settings: MTase-Glo luminescence, SAH detection, recombinant enzyme; activity change, negative = inhibition: at 57.3 µM (top of the series)
[13] = molecular target: Nicotinamide N-methyltransferase (Homo sapiens) (UniProt P40261); assay: as above; settings: MTase-Glo luminescence, SAH detection, recombinant enzyme; measured here: NNMT max response; stronger effect = lower value
Chain of Nicotinamide N-methyltransferase (Homo sapiens) (P40261 whole entry, looked up): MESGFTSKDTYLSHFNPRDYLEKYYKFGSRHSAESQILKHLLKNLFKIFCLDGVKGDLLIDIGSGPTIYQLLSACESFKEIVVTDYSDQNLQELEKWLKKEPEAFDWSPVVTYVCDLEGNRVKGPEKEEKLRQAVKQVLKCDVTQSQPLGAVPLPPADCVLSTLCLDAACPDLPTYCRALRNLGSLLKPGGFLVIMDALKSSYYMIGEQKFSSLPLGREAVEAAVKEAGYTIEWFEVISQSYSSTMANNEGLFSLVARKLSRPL

[14] = molecular target: Phenylethanolamine N-methyltransferase (Homo sapiens) (UniProt P11086); assay: as above; settings: MTase-Glo luminescence, SAH detection, recombinant enzyme; measured here: PNMT max response; stronger effect = lower value
Chain of Phenylethanolamine N-methyltransferase (Homo sapiens) (P11086 whole entry, looked up): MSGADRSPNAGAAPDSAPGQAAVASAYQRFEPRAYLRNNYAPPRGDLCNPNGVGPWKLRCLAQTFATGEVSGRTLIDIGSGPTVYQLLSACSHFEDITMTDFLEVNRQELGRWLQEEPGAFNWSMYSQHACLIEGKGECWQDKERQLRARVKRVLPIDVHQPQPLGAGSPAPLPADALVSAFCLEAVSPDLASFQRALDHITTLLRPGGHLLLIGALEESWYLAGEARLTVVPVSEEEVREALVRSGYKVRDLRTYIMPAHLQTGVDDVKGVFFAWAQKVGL

[15] = NCATS anti-infectives library activity on the primary C. elegans qHTS viability assay (AID 1745855; calls by dose curve)
Method in brief: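 GFP read-out by 488 nm laser cytometry at day 0, 3 and 7, gated on object perimeter, area and peak intensity, scored viability of PE254-GFP-FLuc worms exposed to compound in S medium with bacterial capsules at 21 °C.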

[16] = molecular target: Phospholipid hydroperoxide glutathione peroxidase GPX4 (Homo sapiens) (UniProt P36969); assay: Primary qHTS Assay for Inhibitors of Recombinant Selenoprotein Glutathione Peroxidase 4 (GPX4) (AID 1845192); also: nearly all actives have a fitted effect of over 65% in size
Chain of Phospholipid hydroperoxide glutathione peroxidase GPX4 (Homo sapiens) (P36969 whole entry, looked up): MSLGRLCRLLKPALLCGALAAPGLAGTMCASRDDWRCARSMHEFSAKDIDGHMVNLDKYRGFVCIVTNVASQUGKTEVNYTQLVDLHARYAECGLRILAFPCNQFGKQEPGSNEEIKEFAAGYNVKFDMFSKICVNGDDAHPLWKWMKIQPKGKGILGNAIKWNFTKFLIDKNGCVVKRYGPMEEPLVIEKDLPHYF
Method in brief: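 NADPH consumption followed by fluorescence at 340/450 nm, t=0 and after 15 min at room temperature. Reaction started with cumene hydroperoxide (0.5 mM final) after 30 min compound–GPX4 preincubation; final 200 nM GPX4, 100 nM GR, 1 mM GSH, 0.5 mM NADPH.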

[17] = molecular target: Luciferin 4-monooxygenase (Photinus pyralis) (UniProt P08659); assay: Primary firefly luciferase (FLuc) qHTS assay for identification of artifact compounds. (AID 1845220); also: nearly all actives have a fitted effect of over 60% in size
Method in brief: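 Compounds sat 15 min at room temperature with 10 uM luciferin and 10 uM ATP (pH 7.6 Tris acetate). Firefly luciferase (10 nM final) was then added, and luminescence was read 5 min later. Data normalized to no-enzyme and DMSO controls were Hill-fitted.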

**Q.** Which outcome [1] does the source give for `OC[C@H]1O[C@@H](OCCc2ccc(O)cc2)[C@H](O)[C@@H](O)[C@H]1O` here?
**A.** The outcome was “inactive”.

**Q.** And the Potency [2]?
**A.** Its Potency is “inactive”.

**Q.** What about the outcome [3] of the same compound?
**A.** The outcome was “inactive”.

**Q.** And the Potency [4]?
**A.** Its Potency is “inactive”.

**Q.** For `CNC(=O)c1c(-c2ccc(F)cc2)oc2cc(N(CCO)S(C)(=O)=O)c(C3CC3)cc12`, which outcome [5] is on record?
**A.** The outcome was “inactive”.

**Q.** What about the Potency [6] of the same compound?
**A.** Its Potency is “inactive”.

**Q.** What about the Potency [7] of the same compound?
**A.** Its Potency is “inactive”.

**Q.** And the Potency [8]?
**A.** The Potency was “inactive”.

**Q.** And the outcome [9]?
**A.** Its outcome is “inactive”.

**Q.** And the Potency [4]?
**A.** The Potency was 23.5 µM (active).

**Q.** Which results are given for `CCOC(=O)c1c(CSc2ccccc2)n(C)c2cc(Br)c(O)c(CN(C)C)c12`?
**A.** outcome [5]: inactive; Potency [6]: inactive

**Q.** Which outcome [5] does the source give for `CC(C)CN(C[C@@H](O)[C@H](Cc1ccccc1)NC(=O)O[C@H]1CO[C@H]2OCC[C@H]21)S(=O)(=O)c1ccc(N)cc1` here?
**A.** The outcome was “inactive”.

**Q.** What about the Potency [4] of the same compound?
**A.** Its Potency is “inactive”.

**Q.** And the Potency [10]?
**A.** The Potency was 1.48 µM (active).

**Q.** Which results are given for `CN(C)CCCNC(=O)c1ccc(-c2cc(O)c3ncccc3c2)cc1`?
**A.** activity [11]: -84% and -99.6%; activity change, negative = inhibition [12]: 2.82% and 3.64%; activity [13]: -0.93% and -8.84%; activity [14]: -2.71% and -2.66%; Potency [15]: inactive; Potency [16]: inactive; Potency [17]: inactive; Potency [8]: inactive; Potency [4]: 20.9 µM (active)

**Q.** What does the source list for `CCN1CCC(n2cc(CNc3cc(Cl)c4ncc(C#N)c(Nc5ccc(F)c(Cl)c5)c4c3)nn2)CC1`?
**A.** activity [11]: -89.7%; Potency [12]: 10.8 µM (active); activity [13]: -81.6%; activity [14]: -91.4%; Potency [6]: 1.15 µM (active); Potency [16]: inactive; Potency [7]: inactive; Potency [8]: inactive; Potency [10]: 14.8 µM (active)

**Q.** Which activity [11] does the source give for `CNC1CCC(N(Cc2cccc(-c3ccncc3)c2)C(=O)c2sc3ccccc3c2Cl)CC1` (centres undefined) here?
**A.** Its activity is -14.8%.

**Q.** And the activity change, negative = inhibition [12]?
**A.** The activity change, negative = inhibition was -1.13%.

**Q.** And the activity [13]?
**A.** Its activity is -65.2%.

**Q.** And the activity [14]?
**A.** Its activity is -20.3%.

**Q.** And the Potency [6]?
**A.** The Potency was “inactive”.

**Q.** And the Potency [16]?
**A.** Its Potency is “inactive”.

**Q.** And the Potency [7]?
**A.** Its Potency is “inactive”.

**Q.** And the Potency [8]?
**A.** Its Potency is “inactive”.

**Q.** What about the Potency [4] of the same compound?
**A.** Its Potency is 20.9 µM (active).

**Q.** What about the Potency [10] of the same compound?
**A.** The Potency was 7.43 µM (active).

**Q.** What does the source list for `Cc1c(C(=O)Nc2ccc(N3C[C@@H](C)O[C@@H](C)C3)nc2)cccc1-c1ccc(OC(F)(F)F)cc1`?
**A.** Potency [6]: inactive; Potency [16]: inactive; Potency [17]: inactive; Potency [7]: inactive; Potency [8]: inactive; outcome [9]: inactive; Potency [10]: 4.69 µM (active)

**Q.** For `COc1nccc(-c2c(-c3ccc(F)cc3)ncn2C2CCC(O)CC2)n1` (centres undefined), which Potency [6] is on record?
**A.** Its Potency is “inactive”.

**Q.** And the Potency [16]?
**A.** Its Potency is “inactive”.

**Q.** What about the Potency [17] of the same compound?
**A.** The Potency was “inactive”.

**Q.** And the Potency [7]?
**A.** Its Potency is “inactive”.

**Q.** And the Potency [8]?
**A.** Its Potency is “inactive”.

**Q.** And the Potency [4]?
**A.** Its Potency is “inactive”.

**Q.** For `COc1cc([C@@H]2c3cc4c(cc3[C@@H](O[C@@H]3O[C@@H]5CO[C@@H](C)O[C@@H]5[C@H](O)[C@@H]3O)[C@H]3COC(=O)[C@H]23)OCO4)cc(OC)c1O`, which Potency [6] is on record?
**A.** The Potency was “inactive”.

**Q.** And the Potency [16]?
**A.** The Potency was “inactive”.

**Q.** With `NS(=O)(=O)c1cc(Cl)c(Cl)c(S(N)(=O)=O)c1` as the compound, how does the Potency [6] read?
**A.** Its Potency is “inactive”.

**Q.** What about the Potency [16] of the same compound?
**A.** The Potency was “inactive”.

**Q.** What about the Potency [17] of the same compound?
**A.** The Potency was “inactive”.

**Q.** And the Potency [7]?
**A.** The Potency was “inactive”.

**Q.** What about the Potency [8] of the same compound?
**A.** Its Potency is “inactive”.

**Q.** What about the outcome [9] of the same compound?
**A.** The outcome was “inactive”.

**Q.** And the Potency [4]?
**A.** Its Potency is “inactive”.

**Q.** What about the Potency [10] of the same compound?
**A.** The Potency was “inactive”.

**Q.** For `CN(C)CC[C@H](CSc1ccccc1)Nc1ccc(S(=O)(=O)NC(=O)c2ccc(N3CCN(Cc4ccccc4-c4ccc(Cl)cc4)CC3)cc2)cc1[N+](=O)[O-]`, which Potency [6] is on record?
**A.** Its Potency is “inactive”.

**Q.** What about the Potency [16] of the same compound?
**A.** Its Potency is “inactive”.

**Q.** What does the source list for `Cc1ccccc1C(C(=O)NC1CCCCC1)N(C(=O)CNc1ccc(C#N)cc1)c1cccc(F)c1` (centres undefined)?
**A.** Potency [6]: inactive; Potency [16]: inactive; Potency [17]: inactive; Potency [7]: inactive; Potency [8]: inactive; outcome [9]: inactive
